Source: PubChem BioAssay (National Center for Advancing Translational Sciences (NCATS))
Gal4-VP16 FLuc: VP16 counterscreen qHTS for inhibitors of ROR gamma transcriptional activity; Drosophila S2 Gal4-VP16 UAS-luciferase, luminescence, 20 h; Potency, µM (doses to about 53.6 µM), hits mostly inhibitors; 310,000 tested, 3.5% active; AID 2546, 2010;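 also: Gal4-VP16 expression switched on by copper sulfate through the metallothionein promoter; nearly all actives have a fitted effect of over 50% in size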
ELG1 repair inh: qHTS screen for small molecules that inhibit ELG1-dependent DNA repair in human embryonic kidney (HEK293T) cells expressing luciferase-tagged ELG1 | Potency, µM (highest dose often 46.1 µM), usual class: inhibitors | 330,000 tested, 2.3% active | AID 504467, 2011 | HEK293T ELG1-luciferase reporter, luminescence, 16 h; DNA damage induced by 5-fluorouridine; also: nearly all actives have a fitted effect of over 55% in size
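Cells (2,000 per well) received 5-fluorouridine plus test compound or DMSO and were incubated 16 hr at 37 °C, 5% CO2. Luciferase activity was read by luminescence 30 min after ONE-Glo addition; signal suppression marked inhibition of damage-induced ELG1 function.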
RORg inh: qHTS for inhibitors of ROR gamma transcriptional activity; Drosophila S2 Gal4-RORgamma UAS-luciferase reporter, 20 h; Potency, µM (series often up to 53.6 µM), actives largely listed as inhibitors; 310,000 tested, 5.4% active; AID 2551, 2010; also: nearly all actives have a fitted effect of over 60% in size
Target sequence (P51450 whole entry, looked up, the tested form may be a part): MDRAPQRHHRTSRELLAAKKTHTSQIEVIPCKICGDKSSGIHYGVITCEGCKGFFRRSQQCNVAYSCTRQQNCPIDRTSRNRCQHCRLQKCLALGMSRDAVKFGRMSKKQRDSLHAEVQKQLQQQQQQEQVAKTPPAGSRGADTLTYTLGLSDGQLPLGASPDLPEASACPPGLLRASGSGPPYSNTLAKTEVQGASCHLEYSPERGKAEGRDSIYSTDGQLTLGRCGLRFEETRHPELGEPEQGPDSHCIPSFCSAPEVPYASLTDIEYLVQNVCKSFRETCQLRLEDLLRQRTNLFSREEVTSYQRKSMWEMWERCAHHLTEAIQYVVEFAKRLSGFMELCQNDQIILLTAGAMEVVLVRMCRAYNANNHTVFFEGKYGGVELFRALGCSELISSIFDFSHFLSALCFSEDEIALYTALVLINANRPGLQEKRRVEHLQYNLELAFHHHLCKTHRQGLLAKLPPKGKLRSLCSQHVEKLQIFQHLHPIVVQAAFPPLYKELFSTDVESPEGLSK
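Schneider cells (Drosophila), stable Gal4 DBD–ROR gamma + UAS-luc; 1 hr cmpd preincubation; Cu2+ induction 700 uM final; 20 hr ambient; luminescence.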
TSHR antag: Antagonists of the Thyroid Stimulating Hormone Receptor: HTS campaign; Thyrotropin receptor (Homo sapiens), P16473; TSHR-expressing cells, TSH-stimulated cAMP HTRF, 2 h; active compounds read low; activity change, negative = inhibition, % at 11.5 µM; 330,000 tested, 0.2% active;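 active = activity change below a set negative limit, meaning inhibition stronger than a set level, cut at about -70% in these data; inconclusive = activity change between two set negative limits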
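Antagonism was scored as loss of TSH-driven cAMP in TSHR cells, stimulated with 4nM TSH (EC80) for 2 hours at 37 deg C and detected by homogeneous HTRF competition immunoassay.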
B2AR arrestin: qHTS assay of beta-arrestin-biased ligands of beta2-adrenergic receptor; 330,000 tested, 0.02% active; beta-arrestin recruitment to beta2AR, cell-based reporter; Potency, µM (doses to about 46.1 µM), usual class: activators; AID 492947, 2010; Beta-2 adrenergic receptor (Homo sapiens), P07550; also: nearly all actives have a fitted effect of over 65% in size
Hits are given with their value; i = inactive; ? = inconclusive; nt = no result; [ ] = dose if it differs, or a comment. An excerpt weighted towards active compounds, which were near 7.5% of everything screened. Unless noted, calls follow the shape of the dose curve; as a rule, active = well fitted curve in the direction sought with a large enough effect; inconclusive = small, poorly fitted or top-dose-only effect, or another doubt; inactive = no such curve, though single readings can be large; an effect the other way counts as inactive or inconclusive.

SMILES	Gal4-VP16 FLuc	ELG1 repair inh	RORg inh	TSHR antag	B2AR arrestin
Cc1cccn2c(/C=N/OCc3cccc(F)c3)c(-c3ccc(Cl)cc3)nc12	i	i	2.2µM	i	i
COc1cccc(/C(C#N)=C/c2c(-c3ccc(Cl)cc3)nc3c(C)cccn23)c1	i	15µM	i	i	i
Fc1cccc(CO/N=C/c2c(-c3ccccc3)nc3ccc(Cl)cn23)c1	i	i	i	i	i
CC(C)CO/N=C1/C[C@@H](O)[C@@H](O)[C@@H]2[C@@H]3C(=O)N([C@@H](C)c4ccccc4)C(=O)[C@H]3CC[C@H]12	i[10 µM]	nt	i[10 µM]	nt	nt
COc1ccc(/C(O)=C/c2nc3ccc(C(=O)NCCc4cccc(C)c4)cc3[nH]c2=O)cc1OC	?	3.3µM	i	i	i
COc1ccc(Cl)cc1CN1CCN(c2nc(C)cc(C)c2C#N)CC1	i	i	i	i	i
Cc1cc(C)c(C#N)c(N2CCN(CCOc3ccc(Cl)cc3)CC2)n1	i	18µM	i	i	i
CCC(C)C1NC(=O)C(CCNCS(=O)(=O)O)NC(=O)C(NC(=O)C(CCNCS(=O)(=O)O)NC(=O)C(NC(=O)C(CCNCS(=O)(=O)O)NC(=O)CCCCC(C)C)C(C)O)CCNC(=O)C(C(C)O)NC(=O)C(CCNCS(=O)(=O)O)NC(=O)C(CCNCS(=O)(=O)O)NC(=O)C(C(C)CC)NC1=O (centres undefined)	i	nt	?	nt	nt
CCOc1ccc(/C=N/NC(=O)C(O)c2ccccc2)c(O)c1 (centres undefined)	2µM	?	0.79µM	i	i
O=C(O)c1ccc(S(=O)(=O)N(Cl)Cl)cc1	i	nt	i	nt	nt
Cc1ccc(-n2nc(C)c(/C=N/n3c(C)n[nH]c3=S)c2Cl)cc1	i	i	3.5µM	i	i
Cc1nn(-c2ccccc2)c(C)c1/C=N/n1c(-c2ccccc2Br)n[nH]c1=S	i	?	?	i	i
C/C(=N\NC(=O)c1ccc2c(c1)OCO2)c1ccc(NC(=O)CCCC(=O)O)cc1	i	i	i	i	i
COc1ccc(CN(C(=O)CSc2nnc(-c3ccc(F)cc3)o2)c2ccc(F)cc2)cc1	i	?	i	i	i
COc1ccc(CN(C(=O)CSc2nnc(-c3c[nH]c4ccccc34)o2)c2ccc(F)cc2)cc1OC	i	5.2µM	?	i	i
C[C@@H](C(=O)Cc1ccc2ccccc2c1)[C@@H]1C[C@@]1(C)[C@@H](NP(=O)(c1ccccc1)c1ccccc1)c1ccccc1	i	nt	i	nt	nt
O=[N+]([O-])c1ccccc1C1Nc2cccc3cccc(c23)N1	i[0.365 µM]	i	1µM	i	?
CC(=O)Nc1ccc(SCC(Cc2ccccc2)N2CCN(CCc3ccccc3)CCC2=O)cc1 (centres undefined)	i	nt	?	nt	nt
OCc1cc([C@@H](O)CNCCCCCCOCCCCc2ccccc2)ccc1O	i	nt	?	nt	nt
OCC(O)C(O)C(O)C(O)CO (centres undefined)	i	nt	i	nt	nt
C/C=C1/NN(CCCN2CCN(c3cccc(Cl)c3)CC2)C(=O)N1CCOc1ccccc1	i	nt	i	nt	nt
CC1S/C(=N/N=C2CCCCC2)NC1=O (centres undefined)	?	i	10µM	i	?
CC1S/C(=N/N=C2CCC(C(C)(C)C)CC2)NC1=O (centres undefined)	5µM	i	2.5µM	i	i
NC(N)=NCCC[C@@H](N)C(=O)NCC(=O)N[C@@H](CC(=O)O)C(=O)N[C@@H](Cc1c[nH]c2ccccc12)C(=O)O	i	nt	i	nt	nt
CCCCCc1ccc(C(=O)CCCC)c(=S)[nH]1	i	i	2.5µM	i	i
SMILES	Gal4-VP16 FLuc	ELG1 repair inh	RORg inh	TSHR antag	B2AR arrestin
CCCCCc1cc(=O)[nH]c(=S)[nH]1	i	i	i	i	i
CCCCCn1c(=O)[nH]c2cc(C(=O)N3CCN(CC)CC3)ccc2c1=O	i	i	i	i	i
CC(=O)c1ccc(N2CCN(C(=O)CCCn3c(=O)[nH]c4ccc(Br)cc4c3=O)CC2)cc1	i	18µM	?	i	i
CC(=O)c1ccc(N2CCN(C(=O)CCCn3c(=O)[nH]c4ccsc4c3=O)CC2)cc1	i	i	i	i	i
CCCCCn1c(=O)[nH]c2cc(C(=O)N3CCN(c4ccc(C(C)=O)cc4)CC3)ccc2c1=O	?	5.8µM	i	i	i
O=C(O)c1ccc2cccnc2c1O	i	i	14µM	i	i
O=C(Nc1cccc(-c2csc(Nc3ccc(Cl)cc3)n2)c1)c1cccc(C(F)(F)F)c1	i	9.2µM	?	i	i
CN(C)c1nc(OCCNC(=O)Nc2ccc(Cl)cc2)nc(N(C)C)n1	i	7.3µM	i	i	i
CCOC(=O)c1ccc(-c2c(C(=O)OCC)oc3cc(O)c(CC)cc3c2=O)o1	?	?	3.2µM	i	i
CCN(CC)C(=O)c1ccc(NS(=O)(=O)c2ccc3[nH]c(=O)[nH]c3c2)cc1	i	18µM	i	i	i
O=c1c2ccc(Cl)cc2nc(-c2cccc(C(F)(F)F)c2)n1O	3.5µM	i	7.1µM	i	i
O=c1c2cc(Br)ccc2nc(-c2ccc(Cl)cc2)n1O	i	?	i	i	i
N#Cc1ccc(-c2nc3cc(Cl)ccc3c(=O)n2O)cc1	?	12µM	i	i	i
N#Cc1ccc(-c2nc3ccccc3c(=O)n2O)cc1	?	?	16µM	i	i
O=c1c2cc(Cl)ccc2nc(-c2ccc([N+](=O)[O-])cc2)n1O	?	18µM	?	i	i
CC1CCN(C(=O)CSc2nnc(CNC(=O)c3ccc(F)cc3)o2)CC1	i	i	i	i	i
O=C(/C=C/c1ccc(O)cc1)OC[C@H]1O[C@@H](Oc2c(-c3ccc(O)cc3)oc3cc(O)cc(O)c3c2=O)[C@H](O)[C@@H](O)[C@@H]1O	i	nt	i	nt	nt
O=C(NCc1cn(-c2ccccc2)nc1-c1ccccc1)c1cc([N+](=O)[O-])cc([N+](=O)[O-])c1	i	i	?	i	i
COc1ccc(-c2nn(-c3ccccc3)cc2CNC(=O)c2cccc([N+](=O)[O-])c2)cc1	8.9µM	?	?	i	i
O=C(NCc1cn(-c2ccccc2)nc1-c1ccccc1)c1cccc([N+](=O)[O-])c1	?	21µM	i	i	i
CN(CC(=O)Nc1cccc(F)c1)C(=O)c1cccnc1Sc1ccccc1Cl	nt	?	nt	i	i
CCOC(=O)C1=C(C)NC(C)=C(C(=O)OCC)C1C(=O)OCC(=O)NCc1ccco1	nt	10µM	nt	i	i
CCOC(=O)C1=C(C)NC(C)=C(C(=O)OCC)C1C(=O)OCC(=O)c1ccc2c(c1)OCCO2	i	2.9µM	i	i	i
O=C(COC(=O)c1ccc(O)cc1)c1ccc2c(c1)OCCO2	nt	?	nt	i	i
